Laboratory results taken from the supplement of paper PMC6331611.
± gives the standard deviation of the averaged measurements. Over roughly 1,600 compounds, “normalized intracellular growth (luminescence, IQM-normalized) in RAW264.7 macrophages” has its median near 1; the lowest 2% begin near 0.43. For the sample, the lowest values were picked, then their nearest neighbours and some compounds at random.

Tested on: Salmonella enterica serovar Typhimurium SL1344
Experiment: normalized intracellular growth (luminescence, IQM-normalized) in RAW264.7 macrophages (fraction of plate interquartile mean); higher = more bacterial growth (less inhibition)
Conditions: 10 µM

| SMILES | normalized intracellular growth (time point: T3 (3 h)) | normalized intracellular growth (time point: Tfinal (~6 h)) |
| --- | --- | --- |
| O=C(O)CN1C(=O)c2cccc3cccc(c23)C1=O | 0.914 ± 0.099 | 1.05 ± 0.096 |
| CC(=O)N[C@@H](CCC(N)=O)C(=O)O | 0.959 ± 0.023 | 0.942 ± 0.11 |
| CC(C)(O/N=C(\C(=O)N[C@@H]1C(=O)N2C(C(=O)[O-])=C(C[n+]3ccccc3)CS[C@H]12)c1csc(N)n1)C(=O)O | 0.997 ± 0.078 | 0.806 ± 0.12 |
| Nc1ccc(S(N)(=O)=O)cc1 | 0.9673 ± 0.006 | 1.07 ± 0.1 |
| CC12CCC(CC1)C(C)(C)O2 | 1.02 ± 0.024 | 0.96 ± 0.18 |
| C=NC(C(=O)NC1C(=O)N2C1SC(C)(C)C2C(=O)O)c1ccccc1 (stereo not given) | 0.959 ± 0.021 | 1.04 ± 0.011 |
| CC(O)(CC(=O)O)CC(=O)O | 0.971 ± 0.034 | 1.02 ± 0.061 |
| C=C1CC[C@H](O)C/C1=C/C=C1\CCC[C@]2(C)[C@@H]([C@H](C)/C=C/[C@H](C)C(C)C)CC[C@@H]12 | 1.04 ± 0.059 | 1.2 ± 0.086 |
| C[C@H]1[C@H](NC(=O)/C(=N\OC(C)(C)C(=O)O)c2csc(N)n2)C(=O)N1S(=O)(=O)O | 0.992 ± 0.04 | 0.2 ± 0.016 |
| CN(C)[C@@H]1C(O)=C(C(N)=O)C(=O)[C@@]2(O)C(O)=C3C(=O)c4c(O)ccc(Cl)c4[C@@](C)(O)[C@H]3C[C@@H]12 | 0.846 ± 0.031 | 0.23 ± 0.02 |
| C=C1c2c(Cl)ccc(O)c2C(=O)C2=C(O)[C@]3(O)C(=O)C(C(N)=O)=C(O)[C@@H](N(C)C)[C@@H]3[C@@H](O)[C@H]12.O=C(O)c1cc(S(=O)(=O)O)ccc1O | 1.01 ± 0.065 | 0.0256 ± 0.0064 |
| NCCC[C@H](N)C(=O)O | 0.972 ± 0.048 | 0.966 ± 0.13 |
| NCc1ccc(S(N)(=O)=O)cc1 | 0.686 ± 0.071 | 0.0766 ± 0.0043 |
| Nc1ncnc(Nc2ccc(Cl)cc2)n1 | 1.1 ± 0.074 | 0.945 ± 0.42 |
| CCCCC(CC)CCC(CC(C)C)OS(=O)(=O)O (stereo not given) | 1.03 ± 0.031 | 1.1 ± 0.03 |
| CC(=O)Nc1ccc(C(=O)O)cc1 | 1.06 ± 0.055 | 0.967 ± 0.1 |
| CCCNC(C)(C)COC(=O)c1ccccc1 | 0.828 ± 0.083 | 0.1174 ± 0.0011 |
| FC(F)(F)COCC(F)(F)F | 0.946 ± 0.09 | 0.9 ± 0.27 |
| CN(C)[C@@H]1C(O)=C(C(N)=O)C(=O)[C@@]2(O)C(O)=C3C(=O)c4c(O)ccc(Cl)c4[C@@H](O)[C@H]3C[C@@H]12 | 0.727 ± 0.11 | 0.176 ± 0.0084 |
| O=C(OCc1ccccc1)c1ccccc1 | 0.966 ± 0.057 | 0.928 ± 0.069 |
| O=C(OOC(=O)c1ccccc1)c1ccccc1 | 1 ± 0.017 | 1.05 ± 0.037 |
| CN(C)[C@@H]1C(O)=C(C(N)=O)C(=O)[C@@]2(O)C(O)=C3C(=O)c4c(O)cccc4[C@@](C)(O)[C@H]3[C@H](O)[C@@H]12 | 1.01 ± 0.074 | 0.0331 ± 0.014 |
| OCc1ccccn1 | 1.02 ± 0.06 | 0.892 ± 0.1 |
| NS(=O)(=O)c1ccc(C(=O)O)cc1 | 1.006 ± 0.0098 | 0.964 ± 0.076 |
| Nc1ccc(S(=O)(=O)O)cc1.Nc1ccc(S(=O)(=O)O)cc1.[Zn] | 1.01 ± 0.047 | 1.15 ± 0.099 |
